Source: PubChem BioAssay (EPA / NIEHS)
Values joined by “and” are separate entries in the source; they are usually repeats but may differ in a detail not shown here. Equal values may be shown once. Active and inactive are the calls of the source. How the source made its calls: active means hit-call score of the fitted dose curve at least 0.9, where 1 is the maximum; inactive means score below 0.9.

Tests used:
[1] = read-out: Interferon-gamma inducible Protein 10 (IP10), CXCL10 (gene 3627); assay: BSK_BE3C_IP10: BioMAP Diversity Plus: BE3C Assay for Interferon-gamma inducible Protein 10 (IP10) Biomarker Activity (AID 2283034); settings: primary human bronchial epithelial cells; actives raise or lower the signal
In short: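 Using primary human bronchial epithelial cultures, the assay captures IP-10 by ELISA one day (24 h) after exposure. Parallel SRB staining of total protein flags overt cytotoxicity. Fits run bidirectionally relative to DMSO.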

[2] = read-out: Urokinase-type plasminogen activator receptor (uPAR), PLAUR (gene 5329); assay: BSK_BE3C_uPAR: BioMAP Diversity Plus: BE3C Assay for Urokinase-type plasminogen activator receptor (uPAR) Biomarker Activity (AID 2283039); settings: primary human bronchial epithelial cells; actives raise or lower the signal
In short: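 A uPAR ELISA serves as the readout, taken 24 h after treating primary human bronchial epithelial cells. Responses in either direction are fitted against DMSO, which defines baseline activity.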

[3] = read-out: Interleukin-6 (IL6), IL6 (gene 3569); assay: BSK_CASM3C_IL6: BioMAP Diversity Plus: CASM3C Assay for Interleukin-6 (IL6) Biomarker Activity for (AID 2283040); settings: primary human coronary artery smooth muscle cells; actives raise or lower the signal
[4] = read-out: Human Leukocyte Antigen - DR isotype (HLADR), HLA-DRA (gene 3122); assay: BSK_CASM3C_HLADR: BioMAP Diversity Plus: CASM3C Assay for Human Leukocyte Antigen - DR isotype (HLADR) Biomarker Activity (AID 2283043); settings: primary human coronary artery smooth muscle cells; actives raise or lower the signal;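 further: cell-surface HLA-DR protein level quantified by ELISA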
[5] = read-out: Macrophage colony-stimulating factor (MCSF), CSF1 (gene 1435); assay: BSK_CASM3C_MCSF: BioMAP Diversity Plus: CASM3C Assay for Macrophage colony-stimulating factor (MCSF) Biomarker Activity (AID 2283044); settings: primary human coronary artery smooth muscle cells; actives raise or lower the signal;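 further: M-CSF protein amount quantified by ELISA after 24 h exposure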
[6] = read-out: Monocyte Chemoattractant Protein-1 (MCP1), CCL2 (gene 6347); assay: BSK_CASM3C_MCP1: BioMAP Diversity Plus: CASM3C Assay for Monocyte Chemoattractant Protein-1 (MCP1) Biomarker Activity (AID 2283046); settings: primary human coronary artery smooth muscle cells; actives raise or lower the signal;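 further: MCP-1 level quantified by ELISA 24 h after dosing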
[7] = BSK_CASM3C_Proliferation: Cell Proliferation Assessment in the BioMAP Diversity Plus: CASM3C Assay (AID 2283047); settings: primary human coronary artery smooth muscle cells;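 further: sulforhodamine B total protein stain as relative cell number at 560 nm; sub-confluent cells exposed 48 h before staining; fitted both ways against DMSO so gain or loss of cell number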
[8] = read-out: Monokine induced gamma interferon (MIG), CXCL9 (gene 4283); assay: BSK_CASM3C_MIG: BioMAP Diversity Plus: CASM3C Assay for Monokine induced gamma interferon (MIG) Biomarker Activity (AID 2283048); settings: primary human coronary artery smooth muscle cells; actives raise or lower the signal;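 further: MIG protein level measured by ELISA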
[9] = BSK_CASM3C_SRB: Viability Assessment in the BioMAP Diversity Plus: CASM3C Assay (AID 2283050); settings: primary human coronary artery smooth muscle cells;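 further: cells exposed to compound for 24 h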
[10] = read-out: Tissue Factor, F3 (gene 2152); assay: BSK_CASM3C_TissueFactor: BioMAP Diversity Plus: CASM3C Assay for Tissue Factor Biomarker Activity (AID 2283052); settings: primary human coronary artery smooth muscle cells; actives raise or lower the signal;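 further: cell surface tissue factor protein level read by ELISA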
[11] = read-out: Interferon-gamma inducible Protein 10 (IP10), CXCL10 (gene 3627); assay: BSK_hDFCGF_IP10: BioMAP Diversity Plus: hDFCGF Assay for Interferon-gamma inducible Protein 10 (IP10) Biomarker Activity (AID 2283053); settings: primary human foreskin fibroblasts; actives raise or lower the signal
In short: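 IP-10 levels, quantified by ELISA, are taken from human foreskin fibroblast cultures 24 h after chemical treatment, with DMSO serving as negative control and baseline for bidirectional analysis.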

[12] = read-out: Vascular cell adhesion molecule 1 (VCAM1), VCAM1 (gene 7412); assay: BSK_CASM3C_VCAM1: BioMAP Diversity Plus: CASM3C Assay for Vascular cell adhesion molecule 1 (VCAM1) Biomarker Activity (AID 2283055); settings: primary human coronary artery smooth muscle cells; actives raise or lower the signal;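 further: VCAM-1 protein level quantified by ELISA on the cells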
[13] = read-out: Epidermal growth factor receptor (EGFR), EGFR (gene 1956); assay: BSK_hDFCGF_EGFR: BioMAP Diversity Plus: hDFCGF Assay for Epidermal growth factor receptor (EGFR) Biomarker Activity (AID 2283057); settings: primary human foreskin fibroblasts; actives raise or lower the signal
In short: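 Measured by ELISA: EGFR levels on primary human foreskin fibroblasts 24 h after chemical treatment, analysed relative to DMSO with bidirectional fitting.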

[14] = read-out: Interleukin-8 (IL8), CXCL8 (gene 3576); assay: BSK_hDFCGF_IL8: BioMAP Diversity Plus: hDFCGF Assay for Interleukin-8 (IL8) Biomarker Activity (AID 2283058); settings: primary human foreskin fibroblasts; actives raise or lower the signal
In short: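 Cells used are human skin primary fibroblasts. Chemical is added, cultures run 24 h, then IL-8 is quantified by ELISA, and gain or loss versus DMSO control is fitted in both directions.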

[15] = BSK_hDFCGF_Proliferation: Cell Proliferation Assessment in the BioMAP Diversity Plus: hDFCGF Assay (AID 2283059); settings: primary human foreskin fibroblasts;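 further: curves fitted for both rise and fall of signal versus DMSO baseline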
In short: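 This proliferation readout used SRB total-protein staining of human foreskin fibroblasts […], normalized to DMSO with bidirectional curve fitting.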

[16] = BSK_hDFCGF_SRB: Viability Assessment in the BioMAP Diversity Plus: hDFCGF Assay (AID 2283061); settings: primary human foreskin fibroblasts;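 further: cells exposed to compound for 24 h before the read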
In short: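 Readout is SRB absorbance at 560 nm, reflecting total protein in parallel cultures of human foreskin fibroblasts harvested 24 h after chemical dosing. Activity was fitted bidirectionally relative to DMSO.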

[17] = read-out: TIMP metallopeptidase inhibitor 1 (TIMP1), TIMP1 (gene 7076); assay: BSK_hDFCGF_TIMP1: BioMAP Diversity Plus: hDFCGF Assay for TIMP metallopeptidase inhibitor 1 (TIMP1) Biomarker Activity (AID 2283062); settings: primary human foreskin fibroblasts; actives raise or lower the signal
In short: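 Human skin fibroblasts (primary), hDFCGF system; compound exposure 24 h; TIMP-1 by ELISA; bidirectional fit vs DMSO negative control; overt cytotoxicity by SRB in parallel wells.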

[18] = read-out: Monokine induced gamma interferon (MIG), CXCL9 (gene 4283); assay: BSK_hDFCGF_MIG: BioMAP Diversity Plus: hDFCGF Assay for Monokine induced gamma interferon (MIG) Biomarker Activity (AID 2283063); settings: primary human foreskin fibroblasts; actives raise or lower the signal
In short: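 Chemicals were added to primary human foreskin fibroblast cultures, which were sampled 24 h later. MIG levels were then quantified by ELISA and responses fitted in both directions relative to DMSO.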

[19] = read-out: Matrix Metallopeptidase 1 (MMP1), MMP1 (gene 4312); assay: BSK_hDFCGF_MMP1: BioMAP Diversity Plus: hDFCGF Assay for Matrix Metallopeptidase 1 (MMP1) Biomarker Activity (AID 2283064); settings: primary human foreskin fibroblasts; actives raise or lower the signal
In short: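 Primary human foreskin fibroblasts in the hDFCGF system were dosed with test chemical, and MMP1 was measured by ELISA 24 h later. Values come from bidirectional curve fitting against the DMSO baseline.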

[20] = read-out: Vascular cell adhesion molecule 1 (VCAM1), VCAM1 (gene 7412); assay: BSK_hDFCGF_VCAM1: BioMAP Diversity Plus: hDFCGF Assay for Vascular cell adhesion molecule 1 (VCAM1) Biomarker Activity (AID 2283065); settings: primary human foreskin fibroblasts; actives raise or lower the signal;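 on AC50: VCAM-1 protein level quantified by ELISA after 24 h chemical exposure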
In short: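 Human foreskin fibroblast primary cells, chemical exposure 24 h; VCAM-1 by ELISA; bidirectional fit, DMSO = negative control/baseline.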

Measured: AC50

CCCOC(=O)c1ccccc1C(=O)OCCC
inactive: all assays above

O=C(O)CCCc1ccc(N(CCCl)CCCl)cc1
active: [1] 16.2 µM and 20 µM | [3] 15.8 µM and 20 µM | [4] 15.9 µM and 20 µM | [5] 17 µM and 15.7 µM | [6] 24 µM and 20 µM | [7] 20 µM and 1.6 µM | [8] 30.8 µM and 20 µM | [9] 24.8 µM and 20 µM | [10] 15.2 µM and 5.57 µM | [12] 17 µM and 20 µM | [15] 6.32 µM and 5.54 µM
inactive: [2] | [11] | [13] | [14] | [16] | [17] | [18] | [19] | [20]

CC(C)(C)C(=O)CCl
active: [4] 4.45 µM | [5] 0.65 µM | [7] 20 µM | [8] 20 µM | [12] 11.7 µM | [20] 12.2 µM
inactive: all other assays above

CCC(C)c1cc([N+](=O)[O-])cc([N+](=O)[O-])c1OC(=O)C=C(C)C (stereo not given)
active: [1] 8.21 µM | [2] 32.8 µM | [4] 5.31 µM | [5] 30.7 µM | [7] 36.2 µM | [8] 33 µM | [9] 30.3 µM | [10] 7.73 µM | [11] 7.21 µM | [12] 20.5 µM | [15] 5.09 µM | [16] 11.5 µM | [17] 12 µM | [18] 9.88 µM | [19] 12.3 µM | [20] 5.91 µM
inactive: [3] | [6] | [13] | [14]

O=[N+]([O-])C=Cc1ccccc1
inactive: [13]
active: [1] 2.48 µM | [2] 5.37 µM | [3] 31.3 µM | [4] 12.1 µM | [5] 20 µM | [6] 27.6 µM | [7] 10.9 µM | [8] 27.1 µM | [9] 20 µM | [10] 20 µM | [11] 2.63 µM | [12] 8.66 µM | [14] 4.35 µM | [15] 0.596 µM | [16] 20 µM | [17] 13 µM | [18] 2.4 µM | [19] 3.96 µM | [20] 1.41 µM

Clc1ccc(-c2ccccc2)cc1
inactive: all assays above

C=CCN(CC=C)C(=O)C(Cl)Cl
inactive: all assays above

O=c1c2ccccc2c(=O)c2c1cc(Cl)c1[nH]c3c([nH]c12)c(Cl)cc1c(=O)c2ccccc2c(=O)c13
active: [11] 29 µM | [20] 14.4 µM
inactive: all other assays above
